About 83,000 compounds went through this panel and 20% of them were active in at least one assay; those are over-represented in the sample as a whole.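 The test compound was applied at a single concentration to cells in 96-well plates for 48 hours, and percent growth was recorded.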 Values without a mark were called inactive. Calls of active or inactive are those of the source. How the source made its calls: active means growth percent below 10; inactive means the rest.

The subject of the experiment is HL-60(TB) leukemia. The experiment in a line: NCI-60 one-dose screen, 48 h (100 = growth as untreated, 0 = no growth, -100 = all killed). As to conditions: 10 µM unless noted.
With `O=C(Nc1nc(-c2ccccc2Cl)cs1)c1cc(-c2ccc(Cl)cc2)nc2ccc(Cl)cc12`, the growth was -21.9% (active).

`O=C(CN1CCCCCC1)Nc1nc2ccc(NCc3ccc(Cl)cc3)cc2s1`: the growth was 95.9%.

On to `COc1cccc(C2(C)Nc3ccccc3-c3nc4ccccc4n32)c1` (stereo not given), for which the growth was 89.1%.

`Cc1cc(N(CCNc2ccnc3cc(Cl)ccc23)Cc2cccs2)nc(Cl)n1`: the growth is -72.4% (active).

As to `COc1cc(/C(C#N)=C/c2ccc3c(c2OC)OCO3)cc2c1OCO2`, the growth is 26.9%.

Take `CCOC(=O)c1c(NC(=O)c2ccc(Cl)cc2)sc2c(CN(C)C)c(O)ccc12`: the growth was 12.5%.

Regarding `COc1cc(C=Nc2oc(-c3ccccc3)c(-c3ccccc3)c2C#N)cc(CN2CCCCC2)c1O`, the growth was 92.5%.

With `COc1ccc(S(=O)(=O)NCCNc2nccc(-c3c(-c4cccc([N+](=O)[O-])c4)nc4sccn34)n2)cc1`, the growth was 110%.

For the compound `COc1cc(C(=O)NNC(=O)c2ccccc2O)cc(OC)c1OC`, the growth was 80.4%.

For the compound `CCOC(=O)c1[nH]c(C)c(C(C)=O)c1C`, the growth was 102%.

As to `CCCCC(CC)OC(=O)C(Br)CC` (stereo not given), the growth is 99.6%.

Regarding `CCOC(=O)N1CCN(c2nc(Nc3cc(C)[nH]n3)c3ccccc3n2)CC1`, the growth was 26.3%.

Consider `CCNCc1ccccc1`, for which the growth is 101%.

As for `CSc1cnc2ccccc2n1`, the growth was 90.3%.

As to `O=[N+]([O-])c1ccccc1CN1CCCCC1`, the growth is 101%.

With `C=CC(=O)N1CC2(CC(n3nc(-c4ccc(Oc5ccccc5)cc4)c4c(N)ncnc43)C2)C1`, the growth was 62.3%.

In the case of `COc1ccc(/C(C#N)=C/c2nc3c(N4CCOCC4)nc(Cl)nc3n2C)cc1OC`, the growth is -28% (active).

Take `O=C1c2c(c3c4cc(F)ccc4oc3c3[nH]c4ccccc4c23)C(=O)N1O`: the growth is 41.8%.

In the case of `COc1cccc2ccc(CC(O)(c3ccccc3)c3ccccc3)nc12`, the growth is 95.8%.

`O=C(O)C1CCCCN1c1nc(Cl)nc(Cl)n1` (stereo not given): the growth was 97.8%.

On to `CCOC(=O)CNC(=O)C1(NC(=O)CNC(=O)OCc2ccccc2)CCCC1`, for which the growth is 87.5%.

Regarding `CCCCCCCCCCCCCC(=S)NCCCC[C@H](NC(=O)OCc1ccccc1)C(=O)Nc1ccccc1`, the growth is 8.79% (active).

On to `COc1cc(CN(c2ccc(Cl)cc2)C2OC(=O)c3ccccc32)cc(OC)c1OC` (stereo not given), for which the growth is 21.7%.

Take `CCOC(=O)C/C(=N\Nc1cc(=O)[nH]c2ccc(OC)cc12)C(=O)OCC`: the growth is 94%.

Take `O=c1c2cccc(F)c2sc2c(N3CCNCC3)nc3ccccc3c12`: the growth is 30.9%.

For `COc1ccc(/C=N/NC(=O)Cn2c(-c3ccc(S(C)(=O)=O)cc3)nc3ccccc32)cc1`, the growth was 161%.

Consider `COc1ccc(-c2nn(C(=O)NCCN(C)C)cc2-c2ccncc2)cc1Cl`, for which the growth was 10.2%.

`COc1ccc2nccc(/C=C/c3ccnc4ccc(OC)cc34)c2c1`: the growth is 63.5%.

As to `N#Cc1c(N)n2c(nc1=Nc1ccc([N+](=O)[O-])cc1)sc1cc(Cl)ccc12`, the growth was 117%.

As to `CN(CCC#N)c1ccc(/C=C2\NC(=O)NC2=O)cc1`, the growth was 92.2%.

Regarding `CCCCC[C@H]1C/C=C2/C(=O)C=C[C@@H]2C/C=C\CCCC(=O)O[C@@H](CCCCC)C/C=C2/C(=O)C=C[C@@H]2C/C=C\CCCC(=O)O1`, the growth was -47.6% (active).

Take `CN1CCN(c2ccc(NC3=C(Cl)C(=O)c4ncccc4C3=O)cc2C(F)(F)F)CC1`: the growth is -16.2% (active).

On to `CC1SC(N)=NC1=O` (stereo not given), for which the growth was 104%.

With `COc1cc(NC(C)CCCN)c2nc(C)ccc2c1Oc1ccc(F)cc1` (stereo not given), the growth is 87.9%.

Turning to `O=S(=O)(c1ccccc1)n1cc2c(c1-c1ccccc1)CCc1sc(Nc3ccccc3)nc1-2`, the growth is 94.1%.

Turning to `CN(C)CCC(O)(Cc1ccccc1)c1ccccc1` (stereo not given), the growth is 85%.

For the compound `CN1CCN(c2ccc3nc(-c4ccc5nc(-c6ccc(C(F)(F)F)cc6)[nH]c5c4)[nH]c3c2)CC1`, the growth was 23.9%.

With `COc1cc2c(=O)n(CCCN(C)C)c3c4cc[nH]c4ncc3c2cc1OC`, the growth was 75.3%.

As to `CCOC(=O)C1=C(C)N=C2SC=C(c3ccc(F)cc3)N2[C@H]1c1cn(-c2ccccc2)nc1-c1ccc(Cl)cc1`, the growth is 88.3%.

`O=c1[nH]c(=S)[nH]c(O)c1/C=C1\C=Nc2ccccc21`: the growth was 90.4%.

The record behind these values is PubChem BioAssay (NCI).
